Common to all, as to assay: NCI-60 one-dose screen, 48 h (100 = growth as untreated, 0 = no growth, -100 = all killed)
Conditions in all cases: 10 µM unless noted

In assay [1] the test system is HCT-15 colon.
For assay [2], the system named is HT29 colon.
The test system of assay [3] is SNB-75 CNS.
Assay [4] has as its system SNB-19 CNS.
The subject of assay [5] is U251 CNS.
Assay [6] concerns PC-3 prostate.
Assay [7] has as its system SK-MEL-5 melanoma.
The subject of assay [8] is UACC-62 melanoma.
In assay [9] the test system is LOX IMVI melanoma.
Assay [10] concerns SK-MEL-28 melanoma.

The panel holds about 83,000 compounds, 20% with a hit somewhere; the sample as a whole holds those more often.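 Compound tested at a single concentration for 48 hours in 96-well plates; a percent growth value below 10 was scored as active.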 A number with no mark means an inactive call. Active and inactive are the calls of the source.

Regarding `CCCCCCCCn1cc(C2=C(c3coc4ccc(OC)cc34)C(=O)NC2=O)c2ccccc21`, the growth in [1] was 97.4%; in [2], 99.3%; in [3] it was 84.8%; in assay [4], 108%; in assay [5], 97.2%; in [6] it was 107%. The growth in assay [7] was 99.2%; in assay [8], 96.2%; in [9] it was 61.2%; in assay [10], 101%.
On to `COC(=O)[C@]12CC[C@@H](C)[C@H](C)[C@@H]1C1=CC[C@@H]3[C@@]4(C)C(C=O)=C[C@@](C)(CO)C4=CC[C@@]3(C)[C@]1(C)CC2`, for which the growth was 9.41% (active) in assay [1]; 14.5% in assay [2]; 62.6% in [3]; 39.4% in assay [4]; 23.4% in assay [5]; 16.2% in [6]. Besides, the growth in assay [7] is 35.2%; in assay [8], 42.9%; in assay [9], 26.1%; in assay [10], 26.9%.
Regarding `C[C@@H]1CC[C@@H]2[C@@H]1[C@H](OC(=O)/C=C/c1ccccc1)[C@]1(C3CCCCC3)C[C@@H](NC(=O)CO)[C@@]2(C)O1`, the growth in [1] is 99%; in assay [2] it was 86%; in [3], 85%; in assay [4] it was 104%; in assay [5] it was 111%; in assay [6] it was 94%. Also, the growth in assay [7] was 104%; in [8] it was 97%; in assay [9], 100%; in assay [10] it was 98.8%.
With `CCn1c(Sc2nnc(Nc3ccccc3)s2)nc2c1c(=O)n(C)c(=O)n2C`, the growth in assay [1] is 97.6%; in [2], 137%; in assay [3] it was 101%; in assay [4], 95%; in assay [5] it was 103%; in assay [6], 100%. In addition, the growth was 99.2% in [7], 90.2% in assay [8], 95.9% in assay [9] and 93% in assay [10].
On to `O=[N+]([O-])c1ccc(-c2cc3c(Nc4ccc(Cl)c(C(F)(F)F)c4)ncnc3s2)cc1`, for which the growth in [1] was 10.2%; in assay [2], 3.89% (active); in [3], 16.4%; in assay [4], 12.1%; in [5], 8.85% (active); in assay [6] it was 11.5%. In addition, the growth in assay [7] is -42.5% (active); in [8], -1.39% (active); in assay [9], 6.09% (active); in [10], 20.1%.
`CCn1c(Sc2nnc(NC(C)=O)s2)nc2c1c(=O)n(C)c(=O)n2C`: the growth is 97.5% in assay [1]; 104% in [2]; 90% in [3]; 96.8% in assay [4]; 106% in assay [5]; 91.9% in [6]. For the same compound, the growth in [7] was 98.6%; in [8] it was 93.3%; in assay [9] it was 90%; in [10], 101%.
As to `CCC(O)(C(c1ccccc1)c1ccccn1)C(c1ccccc1)c1ccccn1` (stereo not given), the growth in [1] was 103%; in assay [2], 102%; in assay [3], 99.4%; in [4], 108%; in assay [5] it was 107%; in assay [6], 97.4%. Also, the growth in assay [7] was 106%; in assay [8], 113%; in assay [9] it was 98%; in assay [10], 107%.
`NC(N)=N/N=C(/c1ccccc1)c1ccccc1F`: the growth in assay [1] was 22%; in [2], 8.59% (active); in assay [3], 7.44% (active); in assay [4], 30.9%; in assay [5], 24.2%; in assay [6] it was 14.1%. Moreover, the growth is 15.8% in assay [7], 20.2% in [8], 46.3% in assay [9] and 63.4% in assay [10].
Regarding `NS(=O)(=O)Oc1ccc(-c2sc3cc(O)ccc3c2C(=O)c2ccc(OCCN3CCCCC3)cc2)cc1`, the growth in assay [1] is 36.2%; in [2] it was 0.722% (active); in assay [3] it was 39.6%; in [4] it was 78.2%; in [5], 21.9%; in assay [6], 69.9%. The growth is 46.2% in assay [7], -47.2% (active) in assay [8], 34.4% in assay [9] and 23.6% in assay [10].
Consider `O=C1C(Cl)C(c2ccccc2Cl)N1n1cnnc1` (stereo not given), for which the growth in assay [1] is 101%; in assay [2], 103%; in [3] it was 74%; in assay [4] it was 93%; in assay [5] it was 99.6%; in [6], 88%. Also, the growth was 97.3% in assay [7], 94.7% in assay [8], 91.4% in [9] and 96.4% in assay [10].
On to `CC(=O)C(C(C)=O)c1nc2sc3cc(Cl)ccc3n2c(=N)c1C#N`, for which the growth in [1] is 94.2%; in [2] it was 92.4%; in assay [3], 41.2%; in assay [4], 78.8%; in assay [5], 82.3%; in [6] it was 65.2%. Besides, the growth in assay [7] was 74.6%; in assay [8] it was 61.6%; in assay [9] it was 79.7%; in assay [10] it was 103%.
On to `Cc1ccc(C)c2c1C(=O)OC2=O`, for which the growth in assay [1] is 101%; in assay [2] it was 93.1%; in [3], 91.2%; in assay [4] it was 107%; in [5], 104%; in assay [6], 97.7%. For the same compound, the growth was 102% in assay [7], 101% in [8], 98.4% in assay [9] and 92.9% in assay [10].
In the case of `COc1ccc2cc(-c3ccc(C(=O)NN)c(C)n3)ccc2c1`, the growth in assay [1] was 99%; in assay [2] it was 95%; in [3], 109%; in assay [4], 96.6%; in assay [5], 98.9%; in assay [6], 93.3%. The growth was 102% in assay [7], 82.1% in assay [8], 88.2% in assay [9] and 93.7% in [10].
Take `N#Cc1c(NC(=O)c2ccc(Br)cc2)sc2c1CCCC2`: the growth in assay [1] is 22.2%; in assay [2] it was 15.8%; in [3], 13.6%; in assay [4], 38.5%; in assay [5], 31.2%; in [6], 28.9%. Besides, the growth in assay [7] is 9.6% (active); in [8], 29.1%; in assay [9] it was 38.7%; in [10], 59%.
For the compound `Cc1[nH]c(-c2nc3ccccc3[nH]2)c(C)c1C(=O)N1CCOCC1`, the growth was 95.5% in assay [1]; 98.3% in [2]; 87.8% in [3]; 88.7% in assay [4]; 100% in [5]; 98.8% in [6]. The growth in [7] is 98.8%; in [8], 90%; in assay [9], 97.4%; in assay [10], 105%.
As to `Nc1nc(N)c(-c2ccc(Cl)cc2)c(/C=C/c2ccc([N+](=O)[O-])cc2)n1`, the growth in assay [1] was 66.3%; in assay [2] it was 63.8%; in [3] it was 78.3%; in assay [4], 75%; in assay [5] it was 82.9%; in [6], 32.4%. The growth was 79.6% in assay [7], 83.1% in assay [8], 60.6% in [9] and 95.7% in assay [10].
In the case of `Cc1ccc(Nc2ccc(Nc3ccc(C)cc3S(=O)(=O)O)c3c2C(=O)c2ccccc2C3=O)c(S(=O)(=O)O)c1`, the growth is 103% in [1]; 98.4% in assay [2]; 85.3% in assay [3]; 108% in assay [4]; 107% in [5]; 83% in assay [6]. Also, the growth in [7] was 102%; in assay [8], 97.3%; in [9], 102%; in assay [10], 107%.
Take `Nc1ccc(-c2cc3c(Nc4ccc(OCc5cccc(F)c5)c(Cl)c4)ncnc3s2)cc1`: the growth in assay [1] is 32.9%; in assay [2], 84.5%; in assay [3] it was 87.2%; in assay [4] it was 77.3%; in [5], 57%; in [6], 29.6%. For the same compound, the growth in assay [7] is 57.7%; in [8] it was 55.7%; in assay [9], 24.5%; in assay [10], 39.3%.
As to `Cc1nc(Nc2ccc(N)cc2)c2ccccc2n1`, the growth in assay [1] was 89.4%; in assay [2], 88.9%; in [3], 103%; in [4] it was 97.7%; in assay [5] it was 99.1%; in assay [6] it was 91%. The growth was 91.9% in assay [7], 98.5% in assay [8], 90.7% in assay [9] and 114% in assay [10].
As to `O=C(/C=C/C12c3ccccc3C(c3ccccc31)C1C(=O)N(c3ccccc3)C(=O)C12)c1ccccc1` (stereo not given), the growth was -25.8% (active) in [1]; 15.1% in assay [2]; 34.2% in [3]; 31.2% in assay [4]; 7.97% (active) in assay [5]; 21.2% in [6]. Also, the growth in assay [7] was -67.1% (active); in assay [8], 1.31% (active); in assay [9], -81.4% (active); in assay [10], 2.04% (active).
`CCn1c(Sc2nnc(NC(=O)CCN3CCCC3)s2)nc2c1c(=O)n(C)c(=O)n2C`: the growth in [1] is 104%; in [2], 107%; in assay [3], 97.8%; in assay [4], 104%; in assay [5] it was 95.3%; in assay [6], 103%. Also, the growth in assay [7] is 104%; in [8], 101%; in assay [9] it was 99.9%; in assay [10] it was 111%.
`N=C(N)c1ccc(-c2ccc(/C=C/c3ccccc3)s2)cc1`: the growth in assay [1] was -54% (active); in [2], -2.42% (active); in assay [3], 24.3%; in [4], 24.3%; in assay [5], -46.6% (active); in assay [6], 52.7%. The growth in assay [7] was 81.3%; in [8], 86.2%; in assay [9], -82.1% (active); in assay [10], 80.8%.
`Cl.Fc1c[c-]c(-c2ccccn2)c(F)c1.[Pt].c1ccc(P(c2ccccc2)C([PH+](c2ccccc2)c2ccccc2)[PH+](c2ccccc2)c2ccccc2)cc1`: the growth is 56.1% in [1]; 11.8% in assay [2]; 7.77% (active) in assay [3]; 27.1% in assay [4]; 16.4% in [5]; 7.49% (active) in [6]. Further, the growth in assay [7] was -91% (active); in [8] it was 23.2%; in [9], 11.7%; in assay [10], 34.4%.
In the case of `CCCCCCCCCCCCCCCCCC1=NCCN1C(=O)OCCO`, the growth is -8.42% (active) in assay [1]; -47.6% (active) in assay [2]; 45.1% in assay [3]; 75.9% in assay [4]; -46% (active) in [5]; 28.4% in assay [6]. Also, the growth in assay [7] is 80.3%; in assay [8] it was 59.6%; in assay [9] it was 27.8%; in assay [10], 61.3%.
As for `CCCCCCNC(=O)c1cc(NCc2cc(O)ccc2O)ccc1O`, the growth was 34.6% in [1]; 91% in [2]; 45.7% in assay [3]; 99.7% in assay [4]; 67.3% in assay [5]; 42.6% in [6]. Also, the growth is 90% in assay [7], 56.3% in [8], 67.7% in [9] and 101% in assay [10].
With `N#C/C=C(\c1ccc([N+](=O)[O-])cc1)n1nnc2cc(Cl)c(Cl)cc21`, the growth was -39.1% (active) in [1]; 3.93% (active) in [2]; 18.1% in [3]; 41.5% in assay [4]; 11.8% in assay [5]; -12.5% (active) in [6]. Moreover, the growth is 38.5% in [7], 3.91% (active) in assay [8], -79.9% (active) in [9] and 43.2% in [10].
For `C#C[C@]1(O)CC[C@H]2[C@@H]3CC=C4c5sc(N=C(N)N)nc5CC[C@]4(C)[C@H]3CC[C@@]21C`, the growth is -60.8% (active) in assay [1]; -0.997% (active) in assay [2]; -60.5% (active) in [3]; 18.9% in assay [4]; -14.9% (active) in assay [5]; 0.258% (active) in assay [6]. In addition, the growth in [7] was -94.9% (active); in [8], -51.7% (active); in assay [9] it was -64.4% (active); in assay [10], -68.8% (active).

The values are drawn from PubChem BioAssay (NCI).
